Results filed as inconclusive are left out. A number with no mark means an inactive call. Calls of active or inactive are those of the source. The call rests on the fitted dose curve; in most records, active means well fitted inhibition curve with a large enough effect; inconclusive means small, poorly fitted or top-dose-only effect; inactive means flat fitted curve, though single readings scatter.
Assays:
Test in all cases: Cytotoxic Profiling of Annotated Libraries Using Quantitative High-Throughput Screening (AID 1296008); further: nearly all actives have a fitted effect of over 60% in size
Conditions in all cases: Five cell lines viability, CellTiter-Glo ATP luminescence, 48-72 h; max response: hits give low values
CRL-7250 = normal cell line; test system: CRL-7250
In short: (§1)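 Cells exposed to compounds for 48 or 72 hr at 37 degrees Celsius. Viability read as ATP-coupled luminescence with CellTiter-Glo after 10 min at room temperature.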

HEK293 = test system: HEK293
In short: as §1

HaCat = test system: HaCat
In short: as §1

KB-3-1 = test system: KB-3-1
In short: as §1
On the % scale 0 is the no-effect control and ±100 the full control effect; potency means the concentration at half of the fitted maximal effect.

CC1=C2C3OC(=O)C(C)C3(O)CCC2(C)CCC1O (configuration not stated)
max response (CRL-7250): -5.4% | max response (HEK293): -8.27% | max response (HaCat): -12.8% | max response (KB-3-1): 5.71%

COc1cc2nc(N3CCCC3)nc(NCCCCCN3CCCC3)c2cc1OC
Potency (CRL-7250): 20.6 µM (active) | Potency (HEK293): 4.61 µM (active) | Potency (HaCat): 18.4 µM (active) | Potency (KB-3-1): 16.4 µM (active)

O=C(OC[C@@]1(O)CO[C@@H](O[C@H]2[C@H](Oc3ccc(O)cc3)O[C@H](CO)[C@@H](O)[C@@H]2O)[C@@H]1O)c1ccc(O)cc1
outcome (CRL-7250): inactive | max response (HEK293): -7.32% | max response (HaCat): -0.439% | max response (KB-3-1): -1.14%

OC[C@H]1O[C@@H](OCCc2ccc(O)cc2)[C@H](O[C@@H]2OC[C@](O)(CO)[C@H]2O)[C@@H](O)[C@@H]1O
max response (CRL-7250): -6.14% | max response (HEK293): 0.652% | max response (HaCat): 1.3% | max response (KB-3-1): 8.69%

CC1C(OC(=O)c2ccccc2)C(O)C2C(C(=O)O)=COC(OC3OC(CO)C(O)C(O)C3O)C12 (configuration not stated)
max response (CRL-7250): 3.33% | max response (HEK293): -0.0764% | max response (HaCat): -2.92% | outcome (KB-3-1): inactive

NC(=O)c1cnc(NCCc2ccc(O)c(Cl)c2)nc1NCc1ccccc1
Potency (CRL-7250): 7.31 µM (active) | Potency (HEK293): 6.51 µM (active) | Potency (HaCat): 14.6 µM (active) | Potency (KB-3-1): 16.4 µM (active)

CC(=O)N1CCc2ccc(O)c(OC3OC(COC4OCC(O)(CO)C4O)C(O)C(O)C3O)c2C1Cc1ccc(O)cc1 (configuration not stated)
max response (CRL-7250): -12.6% | max response (HEK293): -5.03% | max response (HaCat): -0.476% | max response (KB-3-1): 3.16%

CC(=O)c1c(O)cc(O[C@@H]2O[C@H](CO)[C@@H](O)[C@H](O)[C@H]2O)cc1O
max response (CRL-7250): -2.16% | max response (HEK293): 1.76% | max response (HaCat): -1.69% | outcome (KB-3-1): inactive

From PubChem BioAssay (NCATS)
